This is a sample that favours compounds with a hit; in the whole collection about 3.8% have one here.
pCIP destab: compounds decreasing mouse p/CIP protein stability. Q05BA5. F442A p/CIP-EGFP cells, EGFP fluorescence, 16 h. decrease of EGFP signal, % at 10 µM. 0.01% of 290,000 active. AID 1984;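 active = EGFP signal decrease of at least 30% at 10 µM or well 3 SD below plate mean, unless failing retest; inactive = the rest, including hits failing retest or dose response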
Target sequence (Q05BA5 1-1403): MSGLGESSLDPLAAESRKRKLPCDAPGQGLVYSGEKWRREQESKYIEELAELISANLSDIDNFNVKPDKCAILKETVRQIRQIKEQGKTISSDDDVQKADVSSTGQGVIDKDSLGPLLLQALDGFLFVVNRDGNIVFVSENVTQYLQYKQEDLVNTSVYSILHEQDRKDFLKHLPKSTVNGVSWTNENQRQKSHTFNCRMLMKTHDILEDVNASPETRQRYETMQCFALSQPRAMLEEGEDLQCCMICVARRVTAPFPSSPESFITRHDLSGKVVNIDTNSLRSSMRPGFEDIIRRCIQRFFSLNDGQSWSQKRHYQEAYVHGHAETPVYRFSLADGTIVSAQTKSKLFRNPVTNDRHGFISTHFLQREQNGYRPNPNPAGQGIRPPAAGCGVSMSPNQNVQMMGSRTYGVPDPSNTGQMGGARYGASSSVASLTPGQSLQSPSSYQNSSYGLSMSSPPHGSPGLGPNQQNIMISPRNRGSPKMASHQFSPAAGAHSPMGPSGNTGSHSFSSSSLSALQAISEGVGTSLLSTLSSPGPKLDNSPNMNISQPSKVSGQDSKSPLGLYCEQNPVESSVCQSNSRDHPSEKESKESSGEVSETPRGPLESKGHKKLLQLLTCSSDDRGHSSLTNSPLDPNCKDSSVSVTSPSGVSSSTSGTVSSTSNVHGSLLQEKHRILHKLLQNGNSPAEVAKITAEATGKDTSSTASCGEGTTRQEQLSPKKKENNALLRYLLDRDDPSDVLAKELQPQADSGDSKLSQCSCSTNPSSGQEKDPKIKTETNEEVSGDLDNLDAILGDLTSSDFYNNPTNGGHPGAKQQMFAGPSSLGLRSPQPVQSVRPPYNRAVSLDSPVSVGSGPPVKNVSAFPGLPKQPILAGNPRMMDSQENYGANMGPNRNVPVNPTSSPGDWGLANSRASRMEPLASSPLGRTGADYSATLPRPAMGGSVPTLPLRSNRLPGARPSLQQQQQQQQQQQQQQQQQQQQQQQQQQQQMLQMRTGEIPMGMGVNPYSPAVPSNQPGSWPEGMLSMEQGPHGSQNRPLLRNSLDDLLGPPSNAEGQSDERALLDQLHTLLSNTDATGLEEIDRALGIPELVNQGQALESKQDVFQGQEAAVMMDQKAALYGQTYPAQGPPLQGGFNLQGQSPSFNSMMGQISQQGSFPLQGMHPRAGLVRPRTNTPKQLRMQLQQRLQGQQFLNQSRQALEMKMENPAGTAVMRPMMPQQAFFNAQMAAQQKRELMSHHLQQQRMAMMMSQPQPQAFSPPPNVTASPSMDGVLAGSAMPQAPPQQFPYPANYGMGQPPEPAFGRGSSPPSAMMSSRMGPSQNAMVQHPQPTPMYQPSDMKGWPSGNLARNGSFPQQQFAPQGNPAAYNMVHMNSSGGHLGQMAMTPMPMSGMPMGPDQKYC
HSF1 inhib: HSF1 inhibition | NIH3T3-HGL HSE-luciferase, MG132-induced, luminescence 8 h; hits give low values | activity change, negative = inhibition, % at 7.5 µM (by protocol) | AID 2098 | 0.77% of 300,000 active;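 active = more than half of replicate wells show activity change below -50%, luminescence cut by over half; inconclusive = some wells, but at most half, below -50%; inactive = no replicate well below -50%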;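 note: luciferase reports HSF-1 transcriptional activity via heat shock element; 0% = median of DMSO wells and -100% = zero luminescence signal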
HSF-1 act: increases HSF-1 driven luciferase reporter signal; 1.7% of 300,000 active; activation, % at 9 µM; NIH3T3-HGL HSF-1 luciferase reporter, MG132, 8 h; 100% = twice DMSO control signal; AID 504408;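 active = mean replicate activation of at least 50% with a set share of replicates each reaching 50%; inconclusive = only one of those two conditions met; inactive = mean below 50% and too few replicates reaching it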;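 note: 0% = median of the neutral control wells and 100% = twice that signal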
Hsp70 activator: Hsp70 transcriptional activation, primary screen; HeLa Hsp70 promoter luciferase reporter, luminescence; scaled: vehicle 0, proteasome-inhibitor control 100%; activation, % at 10 µM; 0.04% of 200,000 active;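 active = activation above the mean across all tested compounds plus 3 SD, cutoff set per campaign, cut at about 5.5% in these data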;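 note: 100% = MG132 at 30 µM as the positive control and 0% = DMSO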
NALP1 yeast inh: blocks the NALP1 inflammasome reconstituted in yeast; S. cerevisiae NALP1/ASC/caspase-1 growth, X-gal OD620, 72 h; inhibition, % at 10 µM; 0.61% of 280,000 active; in the data active = inhibition mostly above about 24%, no sharp cut-off; inactive = mostly below about 32%
HSP90 inh: HSP90 refolding inhibition in rabbit reticulocyte lysate | luciferase refolding luminescence, 3 h | inhibition, % at 5.6 µM | 0.91% of 290,000 active;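 active = inhibition above the screen-wide mean plus 3 SD, computed separately per campaign, cut at about 16% in these data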;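 note: 0% = DMSO wells and 100% = 60 µM geldanamycin wells; inhibitors lower the luminescence because luciferase stays unfolded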
Starred values were filed as active, the others as inactive; ? = inconclusive; · = no result shown.

SMILES	pCIP destab	HSF1 inhib	HSF-1 act	Hsp70 activator	NALP1 yeast inh	HSP90 inh
CC12CCC(=O)N1C(C(=O)N1CCN(S(=O)(=O)c3ccc(Br)cc3Cl)CC1)CS2 (stereo not drawn)	·	5	2	·	·	·
COCc1cc(C)n(CC(=O)Nc2ccc3c(c2)OCO3)c(=O)c1C#N	-3	-6	0	·	-11	2
Cc1ccc(NC(=S)N(Cc2ccc(Cl)cc2)Cc2ccc(C(=O)O)cc2)cc1Cl	-4	52	74*	0	22	-2
C/C(=N\NC(=O)c1ccco1)c1ccc(NC(=O)c2ccccc2)cc1	-2	47	94*	0	8	-1
COc1cccc(N2C(=O)N(c3ccccc3)C3CS(=O)(=O)CC32)c1 (stereo not drawn)	-1	-84*	-88	0	1	-2
O=C(Nc1ccc(Oc2cccnc2)cc1)C1CCN(Cc2ccccc2)CC1	-10	-12	-7	·	12	16
Cc1ccsc1/C=C/c1ccc2ccccc2n1	0	-24	-35	0	16	9
Cc1ccc(NC(=O)/C(Cl)=C/c2ccccc2)cc1C	4	10	?	0	37*	5
COCCCN1C(=O)/C(=C\c2ccc3c(c2)OCO3)C(C(=O)OC)=C1C	-12	-7	-2	0	4	1
COc1ccc(NC(=O)C2CCCN(S(C)(=O)=O)C2)cc1Cl (stereo not drawn)	0	-3	-15	·	-28	5
Cc1cc(NC(=O)COC(=O)CCS(=O)(=O)c2cc(Cl)ccc2Cl)no1	1	0	8	·	-4	-2
COc1ccc(C2=NOC(C)(c3nnc(Cc4ccccc4)o3)C2)cc1 (stereo not drawn)	·	1	11	·	·	·
O=C(COC(=O)Cn1cnc2ccccc21)Nc1cc2c(cc1Cl)C(=O)c1ccccc1C2=O	-19	52	74*	0	15	-3
O=C(Nc1cccc(F)c1)Nc1ccnn1C1CCN(C(=O)c2ccccn2)CC1	11	-1	-3	·	11	-2
COc1ccc2nc(SC)c(C#N)cc2c1	-2	96	143*	1	-6	1
Cn1c(SCc2ccc(C#N)cc2Cl)nc2ccccc21	-10	74	93*	0	14	5
CCC(=O)N1CCN(c2ccc(NC(=O)COc3ccc(C)cc3C)cc2)CC1	-6	97	110*	·	20	6
CCCCn1c(=O)[nH]c(=O)c2c1nc(-c1cc(Cl)c(OC)c(OC)c1)n2C	-15	3	-4	·	9	3
COC(=O)C1=C[C@@H](C(=O)OC)[C@@H]2C3=C(C(=O)[C@@]2(C)NC(=O)c2ccccc2)[C@H](c2ccccc2)n2c(=O)n(-c4ccccc4)c(=O)n2[C@@H]3C1	·	4	-9	·	·	·
Fc1ccccc1CSc1nnc(-c2cccs2)o1	6	42	67*	0	1	0
CCCc1ccc(-c2cc(NC(=O)CSc3nnc(N)s3)n(-c3ccccc3)n2)cc1	-25	39	61*	0	19	-2
O=S(=O)(C/C(=C/CO)S(=O)(=O)c1ccccc1)c1ccccc1	-22	-77*	-79	15*	-7	9
CC(=O)n1cc([C@H]2C=C(C(N)=O)O[C@@H](OCc3ccc(CO)cc3)C2)c2ccccc21	·	-2	0	·	·	·
COc1ccc2cc3c(N)nn(C(=O)c4ccccc4Cl)c3nc2c1	-6	-51*	-63	·	·	-4
O=C(NCC1CCCO1)C(c1ccncc1)N(Cc1cccs1)C(=O)Cn1nnc(-c2ccc(F)cc2)n1 (stereo not drawn)	-27	4	-2	-1	4	-1
CN(CC(=O)Nc1cccc(F)c1)C(=O)CSc1ccccc1F	-5	-2	10	·	8	4
COCCCNc1nc2nonc2nc1N1CCN(Cc2cccc(C)c2)CC1	-4	21	63*	0	10	1
CC(=O)c1c(C)oc2c1cc(O)c1ccccc12	-1	5	-8	·	·	1
Cc1ccnc(NS(=O)(=O)c2ccc(NC(=O)c3cc(-c4ccc(Br)cc4)nc4ccccc34)cc2)n1	5	0	11	0	22	-2
COc1ccc(/C=N/n2c(C)nc3ccccc3c2=O)cc1	-10	-7	28	·	20	0

Compound activity deposited in PubChem by several laboratories.
